Source: PubChem (National Center for Advancing Translational Sciences (NCATS))
This is a sample that favours compounds with a hit; in the whole collection about 10% have one here.
GPT2 inh – blocks human glutamate pyruvate transaminase 2; Potency, µM (highest dose often 57.7 µM), for the others: at the highest dose activity change, negative = inhibition, most hits filed as inhibitors; 0.25% of 100,000 active; Q8TD30; Recombinant GPT2, coupled pyruvate oxidase/HRP Amplex Red fluorescence; further: nearly all actives have a fitted effect of over 60% in size
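Recombinant GPT2 (10ng/uL) with 250uM a-KG and 2mM L-alanine, 30 min at room temperature, in HEPES pH 7.5 buffer. Pyruvate detected by pyruvate oxidase/HRP/Amplex Red fluorescence after 30 min in the dark; AOA (50uM) as positive control.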
HEK293 tox – cytotoxic compounds in HEK 293 cells. HEK 293 viability, ATP luminescence (CellTiter-Glo), 48-72 h. Potency, µM (titrated, usually from 115 µM), without a hit: at the highest dose activity change, negative = cytotoxicity, most hits filed as inhibitors. 6.6% of 94,000 active; further: nearly all actives have a fitted effect of over 60% in size
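250 HEK 293 cells/well; compound by pintool; incubated 48 or 72 hr at 37 degree Celsius; CellTiter-Glo added, 10 min RT, luminescence imaged.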
hNpr1 antagonist – antagonists of human natriuretic peptide receptor Npr1. Potency, µM (titrated, usually from 46.3 µM), inactives show at the highest dose activity change, negative = inhibition, actives largely listed as inhibitors. AID 1347048. HEK293 hNpr1 GloSensor cGMP, ANP-stimulated luminescence. 1.6% of 76,000 active; calls by dose curve; further: nearly all actives have a fitted effect of over 60% in size
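Compound pre-incubated 30 min at room temperature on GloSensor-loaded HEK293 cells stably carrying hNpr1 and the pGS-40F cGMP biosensor. Stimulation uses hNppA at 0.1 nM final; luminescence is taken at baseline and 20 min post-agonist.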
3T3 cytotox – NIH 3T3 cell cytotoxicity; 4.3% of 94,000 active; NIH 3T3 viability, CellTiter-Glo ATP luminescence, 48-72 h; Potency, µM (series often up to 96.7 µM), for inactives: at the highest dose activity change, negative = cytotoxicity, hits mostly inhibitors; AID 1345082; further: nearly all actives have a fitted effect of over 55% in size
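Cells were seeded at 400 per well, treated with pin-transferred compound, and kept 48 or 72 hr at 37 °C before CellTiter-Glo addition and luminescence imaging of cellular ATP.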
Luciferase inh – inhibitors of firefly (Photinus pyralis) luciferase; P08659; purified P. pyralis luciferase, luminescence, biochemical; Potency, µM (top dose mostly 115 µM), usual class: inhibitors; 2.5% of 76,000 active; AID 1347043; further: nearly all actives have a fitted effect of over 65% in size
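Biochemical qHTS: compound (6-point titration) added to 10uM D-luciferin plus 10uM ATP in Tris acetate pH 7.5 buffer with Mg, Tween-20 and BSA, then purified enzyme at 10nM; light output imaged.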
Numbers without * were called inactive; i = inactive; u = inconclusive; x = not tested or not shown; [ ] = another dose, or the depositor's remark. Unless noted, the call rests on the fitted dose curve; in most records, active means well fitted curve in the direction sought with a large enough effect; inconclusive means small, poorly fitted or top-dose-only effect, or another doubt; inactive means no such curve, though single readings can be large; an effect the other way counts as inactive or inconclusive. On the % scale 0 is the no-effect control and ±100 the full control effect; potency means the concentration at half of the fitted maximal effect.

SMILES	GPT2 inh	HEK293 tox	hNpr1 antagonist	3T3 cytotox	Luciferase inh
CCCc1ccc(S(=O)(=O)N2CCC(c3c[nH]c4c(C)cccc34)CC2)cc1	-2%	50µM*	-2%	u	i
C[S+](=O)([O-])N1Cc2ccccc2CC2(CCCCN2CC2CCNCC2)C1 (centres undefined)	0%	-28%	x	-8%	x
Cc1ccc(C(=O)N2CC(N3C(=O)c4c(c(C)nn4-c4ccccc4)C3C)C2)cc1 (centres undefined)	x	-19%	x	-28%	x
CC1(c2ccccc2)N(Cc2ccccc2F)C(=O)OC12CCN(C(=O)CN1CCOCC1)CC2 (centres undefined)	-7%	4%	3%	22µM*	i
COC(=O)[C@@H]1Cc2c([nH]c3ccccc23)[C@H]2C[C@H](NCCNC(C)=O)C[C@@H](c3ccccc3)N21	-6%	89µM*	-1%	u	i
O=C(C1CCCC1)N1CCc2nc(-c3ccccc3)nc(-c3ccc(Cl)cc3)c2C1	-3%	35µM*	-13%	u	i
CCC1Oc2ccc(NC(=O)c3ccccc3)cc2CN(Cc2cc(F)cc(F)c2)C1=O (centres undefined)	-17%	14µM*	-22%	u	i
CCOC(=O)C1CCN(C(=O)c2cn3cc(-c4ccc(OC)cc4)sc3n2)CC1	i	u	x	u	x
Cc1ccc(C(=O)N[C@H]2C[C@@H](c3nc(-c4ccc(C)cc4)no3)N(C)C2)cc1	5%[88.5 µM]	-1%[172 µM]	2%[70.6 µM]	-13%[174 µM]	i
O[C@@H]1C[C@@H](c2nc(-c3ccccn3)no2)N(Cc2cccs2)C1	-4%[88.5 µM]	u	-16%[70.6 µM]	-13%[174 µM]	35µM*
O=C(NC1CCNCC1)c1cc(C2CC2)nc2c1c(C1CCCN1)nn2-c1ccccc1 (centres undefined)	i	45µM*	x	22µM*	x
Cc1ccc(CNC(=O)N2CCCN(S(=O)(=O)c3ccccc3)CCC(=O)NCC2)cc1	i	-6%	-10%	-19%	i
COc1ccccc1-c1ccc2c(n1)CN(Cc1csc(C)n1)C(=O)CO2	i	-11%[172 µM]	-2%[70.6 µM]	45µM*	i
CC(C)c1nc2c(c(-c3ccc(O)cc3)n1)CCN(Cc1ccccc1C(F)(F)F)CC2	i	35µM*	u	28µM*	i
CSc1ccc(-c2cccc(C(=O)NCCNC(=O)c3ccc(Cl)cc3)c2)cc1	-16%	-27%	x	u	x
N#Cc1cccc(OCc2nc3c(n2Cc2ccccc2)C(=O)N(Cc2ccccc2F)CCN3)c1	i	u	-21%	28µM*	i
C=CCO[C@@H]1CCN2C(=O)c3cc(-c4ccccc4)ccc3NC(=O)[C@H]12	i	-26%[172 µM]	-9%[70.6 µM]	-26%[174 µM]	i
COc1cccc(NC(=O)[C@@H]2C[C@@H](c3ccc(F)cc3)N(Cc3ccccc3)C2)c1	-9%[88.5 µM]	u	u	32µM*	i
CCOc1ccccc1CNC(=O)c1cc2n(n1)CC(c1ccc(Cl)cc1)OC2 (centres undefined)	-2%	25µM*	-30%	u	i
CO[C@H]1C[C@@H]2CC[C@@H](C)[C@@](O)(O2)C(=O)C(=O)N2CCCC[C@H]2C(=O)O[C@H]([C@H](C)C[C@@H]2CC[C@@H](OP(C)(C)=O)[C@H](OC)C2)CC(=O)[C@H](C)/C=C(\C)[C@@H](O)[C@@H](OC)C(=O)[C@H](C)C[C@H](C)/C=C/C=C/C=C/1C	2%[27.3 µM]	x	x	x	x
N#Cc1ccc(CN2CCC3(CC(c4cccc(C(F)(F)F)c4)=NO3)C2)cc1 (centres undefined)	-6%	u	x	u	x
CNC(=O)c1cc(-c2ccccc2F)cc2c1OCCN2Cc1cccnc1	-15%[88.5 µM]	89µM*	-28%[70.6 µM]	u	i
Cn1ncc2c(C(=O)NCc3ccccc3F)cc(-c3ccccc3C(F)(F)F)nc21	x	40µM*	x	u	x
CN1c2cc(C(=O)Nc3ccc(OC(F)(F)F)cc3)ccc2C(=O)N2CCCCC21 (centres undefined)	i	-25%	u	u	u
COc1ccc(C(=O)N[C@@H]2CN(C(=O)Nc3ccc(F)cc3)CCC[C@H]2O)cc1	-3%[88.5 µM]	u	-15%[70.6 µM]	100µM*	u
COc1cccc2c1OCCCN(c1cc(C3CC(O)C3)nc(N)n1)C2 (centres undefined)	0%[11.5 µM]	u	-30%	13µM*	i
